Screening data from PubChem.
Compounds with a hit are over-represented: about 1.6% of the library has one in this group of screens.
KCNQ2 enhance: potentiators of rat KCNQ2 potassium channel | hit rate 0.54% among 310,000 | CHO-K1 KCNQ2, FluxOR thallium flux fluorescence; hits give high values | B-score at 10 µM | O88943;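 active means fluorescence ratio B-score at least 3 SD of library B-scores, with initial fluorescence B-score within 3 of them, cut at about 5.3 in these data; same plate scores as AID 2156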;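 further: B-score of peak minus minimum over baseline fluorescence ratio after K+ and Tl+ stimulus; positive B-score means potentiation of KCNQ2 with more thallium influx and brighter signal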
KCNQ2 block: blocks the rat KCNQ2 potassium channel; O88943; CHO-K1 KCNQ2, FluxOR thallium flux, 20 min; hits give low values; B-score at 10 µM; hit rate 1.1% among 310,000; AID 2156;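 active means fluorescence ratio B-score at most minus 3 library SDs, with starting brightness B-score within 2 library SDs, cut at about -5.5 in these data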
Kir21 confirm: confirmation of mouse Kir2.1 potassium channel inhibitors; shares compounds with KCNQ2 enhance; Kir2.1-expressing cells, FluxOR thallium flux fluorescence; hits give low values; Tl flux remaining, % of negative control (hits give low values), % at 10 µM; hit rate 41% among 2,300;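 active means Primary-screen hit whose thallium flux fell at least 3 control SD below untreated wells in both duplicates, with normal baseline fluorescence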;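 further: 0% = blank wells without stimulus and 100% = stimulated no-compound controls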
Target sequence (P35561 whole entry, looked up): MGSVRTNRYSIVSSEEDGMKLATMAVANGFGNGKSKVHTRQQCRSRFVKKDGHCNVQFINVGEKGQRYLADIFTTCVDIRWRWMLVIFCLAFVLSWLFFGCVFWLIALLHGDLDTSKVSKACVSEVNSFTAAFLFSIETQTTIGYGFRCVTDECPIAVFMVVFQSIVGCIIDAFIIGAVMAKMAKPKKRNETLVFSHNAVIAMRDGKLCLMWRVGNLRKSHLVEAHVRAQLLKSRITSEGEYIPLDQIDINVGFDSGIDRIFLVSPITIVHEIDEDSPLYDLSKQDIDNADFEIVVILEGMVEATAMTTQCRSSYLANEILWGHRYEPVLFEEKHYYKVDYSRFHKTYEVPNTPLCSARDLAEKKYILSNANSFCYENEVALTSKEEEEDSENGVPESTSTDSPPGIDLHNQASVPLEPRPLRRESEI
HEK293 Tl flux: alters thallium flux in parental HEK293 cells, Kir2.1 counter-screen; shares compounds with KCNQ2 enhance; FluxOR signal as % of negative control (100 = no effect), % at 10 µM; hit rate 19% among 2,300; FluxOR thallium flux fluorescence; 0% = unstimulated blank wells;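 active means dye signal at least 3 control SD above or below untreated wells in both duplicates, raw fluorescence within 3, either direction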;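 further: percent is based on the flux ratio of peak minus minimum fluorescence over baseline F0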
CHO-K1 ctr: parental CHO-K1 activity in KCNQ2 potentiator counter-screen; parental CHO-K1 cells, FluxOR thallium flux fluorescence; zero = vehicle mean+3SD, 100% = vehicle-minus-blank window; shares compounds with KCNQ2 enhance; hit rate 43% among 1,200; activity increase over 3SD of controls, % at 10 µM;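 active means signal rise of at least 3 SD above the untreated control mean, in both duplicate wells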;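 further: counter screen of KCNQ2 potentiator hits so any rise reflects channel-independent effects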
KCNQ1 pot spec: selectivity of KCNQ2 potentiators: effect on human KCNQ1 | shares compounds with KCNQ2 enhance | CHO KCNQ1 stable, FluxOR thallium flux fluorescence; beyond 3SD, as % of vehicle-control signal | activation over 3SD threshold, % at 10 µM | hit rate 28% among 1,200;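 active means fluorescence ratio rise of at least 3 SD of vehicle wells above their mean, in both replicate wells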;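 further: 0% = vehicle mean plus 3 SD and 100% = vehicle minus unstimulated blank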
KCNQ2 pot confirm: rat KCNQ2 channel potentiator confirmation; shares compounds with KCNQ2 enhance; CHO-KCNQ2 cells, FluxOR thallium flux fluorescence; potentiation, less the hit threshold, % at 10 µM; hit rate 68% among 1,200;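 active means fluorescence ratio rising 3 SD or more over the vehicle control mean in both replicates, plus primary screen hit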;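 further: peak minus minimum thallium fluorescence divided by baseline after K/Tl stimulus; 0% = vehicle mean plus 3 SD and 100% = vehicle minus unstimulated blank difference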
Kir2-1 sel: mouse Kir2.1 off-target activity of KCNQ2 potentiators | shares compounds with KCNQ2 enhance | HEK293 Kir2.1, FluxOR thallium flux fluorescence | activity over 3SD threshold, % at 10 µM | hit rate 2% among 1,200;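 active means fluorescence ratio rise of at least 3 SD above the vehicle-control mean, seen in both replicates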;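 further: 0% = vehicle mean plus 3 SD and 100% = vehicle minus no-stimulus blank window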
KCNQ2 W236L pot: KCNQ2 potentiators acting on retigabine-insensitive rat KCNQ2 W236L mutant; hit rate 10% among 940; shares compounds with KCNQ2 enhance; CHO KCNQ2-W236L, automated patch clamp current; current increase over 3SD of negative controls (%), hits give high values, % at 25 µM; AID 2558;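 active means current increase at least 3 SD of the untreated controls above them in both duplicate recordings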
* = called active by the depositor; i = inactive; · = no result given.

SMILES	KCNQ2 enhance	KCNQ2 block	Kir21 confirm	HEK293 Tl flux	others
Cc1ccc(C(C)C)cc1S(=O)(=O)NCc1ccccn1	·	i	67%*	i
O=C(NCC(=O)N1CCN(c2ccccc2O)CC1)c1ccccc1	0.03	i	·	·
CCCCCCCCNc1ncnc2ccccc12	·	i	i	128%*
O=C1NC(=S)SC1=C1CCCCCC1	23*	i	i	357%*	CHO-K1 ctr=40*;KCNQ1 pot spec=7.2*;KCNQ2 pot confirm=57*;Kir2-1 sel=-26;KCNQ2 W236L pot=i
O=C(Nc1nc(-c2ccc(-c3ccccc3)cc2)cs1)c1cc([N+](=O)[O-])ccc1N1CCOCC1	0.52	i	·	·
O=C(N/N=C/c1ccc(COc2ccc(Br)cc2)o1)c1ccc2c(c1)OCO2	5.7*	i	i	i	CHO-K1 ctr=-5;KCNQ1 pot spec=-28;KCNQ2 pot confirm=-11;Kir2-1 sel=-29
CCC[C@H](CN[C@@H](CNC)[C@H](C)CC)NCCc1cc(C(F)(F)F)cc(C(F)(F)F)c1	·	i	·	·
Cc1ccc(Oc2ccccc2NC(=O)CN2C(=O)NC3(CCCC3)C2=O)cc1	6.3*	i	i	i	CHO-K1 ctr=26*;KCNQ1 pot spec=22*;KCNQ2 pot confirm=13*;Kir2-1 sel=-36;KCNQ2 W236L pot=i
O=[N+]([O-])c1c(Nc2ccc(O)cc2)cc(Cl)c2nonc12	-10	-10*	66%*	i
O=C(NC(=S)Nc1cccc(C(F)(F)F)c1)c1csnn1	18*	i	i	442%*	CHO-K1 ctr=-18;KCNQ1 pot spec=-11;KCNQ2 pot confirm=80*;Kir2-1 sel=-17;KCNQ2 W236L pot=i
Cc1noc(/C=C/N(C)C)c1S(=O)(=O)N1CCCC(C(=O)Nc2ccc(F)cc2F)C1 (configuration not stated)	1.6	i	·	·
C[C@@H]1CN(C(=O)c2nc3ccc(Cl)cn3c2CNCC[C@@H]2C[C@@H]3C=C[C@H]2C3)C[C@H](C)O1	·	i	·	·
COc1ccccc1CC(=O)N1CCCc2cc(C)ccc21	·	i	i	i
COc1ccccc1OCCNC(=O)CNC(=O)c1ccc2c(c1)OCO2	0.26	i	·	·
Cc1cccc(CC(=O)NCC(=O)NCc2cc(=O)n(C)c(=O)n2C)c1	0.94	i	·	·
CCCn1c(SCC(=O)NCC)nc2sc3c(c2c1=O)CCC3	·	i	·	·
O=C(c1ccc2c(c1)OCO2)C1CCCN(Cc2ccc(OC(F)F)cc2)C1 (configuration not stated)	·	i	i	122%*
COc1ccc(OC)c(NC(=S)N2CCN(Cc3ccccc3)CC2)c1	1	i	·	·
O=C(Cn1ncc2c3ccccc3n(Cc3ccccc3F)c2c1=O)N1CCN(c2ccccn2)CC1	11*	i	i	i	CHO-K1 ctr=38*;KCNQ1 pot spec=-10;KCNQ2 pot confirm=24*;Kir2-1 sel=-32;KCNQ2 W236L pot=i
COc1cc(NC(=O)C(c2ccccc2)c2ccccc2)c(C(=O)O)cc1OC	0.39	i	·	·
O=C1/C(=C/c2ccccc2F)SC(=S)N1CC(=O)N1CCCCC1c1cccnc1 (configuration not stated)	0.78	i	·	·
COc1ccc(C(=O)N(CCc2ccccc2)Cc2cccs2)c(OC)c1	·	i	·	·
COc1cccc2c1O/C(=N\O)C(C(=O)Nc1cccc(Br)c1)C2 (configuration not stated)	·	i	·	·
COCCNC(=O)Cn1cc(/C=C(\C#N)C(=O)NC2CCCC2)c2ccccc21	0.82	i	·	·
Cc1noc(C)c1-c1nc(CS(=O)(=O)c2ccc(F)cc2)no1	·	i	·	·
SMILES	KCNQ2 enhance	KCNQ2 block	Kir21 confirm	HEK293 Tl flux	others
Clc1ccc(-c2csc(N3CCC(c4ccccc4)C3)n2)cc1 (configuration not stated)	·	i	·	·
O=C(CC(c1ccccc1)c1cc(Br)ccc1O)NCc1ccco1 (configuration not stated)	18*	i	·	·	CHO-K1 ctr=-7;KCNQ1 pot spec=-1;KCNQ2 pot confirm=67*;Kir2-1 sel=-66;KCNQ2 W236L pot=i
CC1(C)CC(=O)C(N=Nc2ccc(-c3ccccc3)cc2)=C(O)C1	·	i	·	·
Cn1c(=O)c2c(nc3n2CC(O)CN3c2ccc(O)cc2)n(C)c1=O (configuration not stated)	1.3	i	·	·
CN(C)c1ccc(/C=C/c2ccc3ccccc3[n+]2C)cc1	·	i	i	i
COc1ccc(/C=N/N=C/c2ccc(OC)c(OC)c2)cc1OC	0.43	i	·	·
COC(=O)c1ccccc1NC(=O)N1c2ccccc2Sc2ccccc21	·	i	·	·
COc1ccccc1Nc1nc(NCC2CCCO2)c2ccccc2n1 (configuration not stated)	·	i	28%*	i
Cc1ccccc1-n1nc2c(c1NC(=O)c1ccco1)CS(=O)(=O)C2	0.64	i	·	·
CN(CC(=O)Nc1ccccc1Oc1ccccc1)Cc1ccccc1F	·	i	·	·
O=C(Sc1ccc(Cl)cc1)c1ccccn1	·	i	·	·
CN(C(=O)C1CCC(=O)N(C2CC2)C1)C1CCCCC1 (configuration not stated)	·	i	·	·
O=C1NC(=O)/C(=C\c2ccc(OCc3ccccc3)cc2)S1	8*	i	i	i	CHO-K1 ctr=-9;KCNQ1 pot spec=-32;KCNQ2 pot confirm=-13;Kir2-1 sel=-36
COc1ccccc1NC(=O)CN(Cc1ccco1)C(=O)c1ccc(=O)[nH]c1	·	i	·	·
Cc1cc(C)n(C(=O)c2cccc(S(=O)(=O)N3CCOCC3)c2)n1	·	i	·	·
CCn1cc(C(=O)N[C@@H](CCSC)C(=O)NCCCN2CCOCC2)c(=O)c2cc3c(cc21)OCO3	0.05	i	·	·
CN(C)Cc1c(O)ccc2oc(Cc3ccccc3)cc12	0.02	i	42%*	i
Cn1c(O)c(N=Nc2ccccc2)c2ccccc21	0.09	i	·	·
Cc1ccc(S(=O)(=O)N2CCOCC2)cc1C(=O)N1c2ccccc2Sc2ccccc21	·	i	·	·
C=CCn1c(SCc2ccc(Br)cc2F)nc2cc(C(=O)O)ccc2c1=O	5.3*	i	i	i	CHO-K1 ctr=-15;KCNQ1 pot spec=-20;KCNQ2 pot confirm=-2;Kir2-1 sel=-29;KCNQ2 W236L pot=i
CN1CCN(/C=N/c2c(C#N)cnn2Cc2ccccc2)CC1	0.19	i	·	·
Cc1ccc(NC(=O)c2ccc(=O)n(CC(=O)Nc3ccccc3)n2)cc1	0.6	i	·	·
Cc1cccc(C)c1NC(=O)C(NC(=O)CN1C(=O)c2ccccc2C1=O)c1ccccc1 (configuration not stated)	0.5	i	·	·
CCNC1=C(Cl)C(=O)c2ccccc2C1=O	0.29	i	·	·
O=C1/C(=C2\C(=O)N(Cc3ccc(F)cc3)c3ccccc32)SC(=S)N1CCS(=O)(=O)O	·	i	·	·
